Molecules are shown by their SMILES. Compounds without any hit were thinned out: in the full panel of roughly 83,000, 20% have a hit.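 Growth was measured after 48 h exposure to one concentration of compound in 96-well plates. Values under 10 count as active.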 Activity calls are given as the source filed them.

The test system of the test is SN12C renal. Description: NCI-60 one-dose screen, 48 h (100 = growth as untreated, 0 = no growth, -100 = all killed). The conditions noted are these: 10 µM unless noted.
On to `O=C1OC(Cc2ccccc2)C1c1ccccc1` (stereo not drawn), for which the growth was 97.7% (inactive).
Take `O=C1Nc2cc(-c3ccc(NC(=O)c4ccccc4)cc3)ccc2/C1=C/c1ccc[nH]1`: the growth is 101% (inactive).
Consider `O=C(N/N=C/c1cc2ccccc2n2nnnc12)Nc1ccccc1`, for which the growth was 100% (inactive).
For the compound `O=C1c2ccc3c4c(ccc(c24)C(=O)N1CCCNCc1ccccc1)C(=O)N(CCCNCc1ccccc1)C3=O`, the growth was -88% (active).
`C=C1C(=O)O[C@H]2[C@H]1CC/C(COC(=O)NCCc1c[nH]c3ccc(OC)cc13)=C\CC[C@@]1(C)O[C@@H]21`: the growth is -34.4% (active).
`CCOc1ccc(Nc2nc(-c3ccc4c(c3)NC(=O)CO4)cs2)cc1`: the growth was 78.6% (inactive).
As for `COc1ccc(C(=O)c2cc(C)c(OC)c(C)c2)c(OC)c1OC(=O)C(Cl)Cl`, the growth is 30.1% (inactive).
For `CN(C)c1ccc(Nc2c3ccccc3nc3cc(NC(=O)CCN4CCCC4)ccc23)cc1`, the growth is -7.36% (active).
In the case of `Cc1nc(N)nc(N[C@@H](C)c2nc3cccc(NCc4ccc(C(=O)NO)cc4)c3c(=O)n2-c2ccccc2)n1`, the growth is 84.5% (inactive).
Consider `COc1ccc(C/C(=C(\C)c2ccc(OCCN3CCCC3)cc2)c2ccc(OCCN3CCCC3)cc2)cc1`, for which the growth was 73.8% (inactive).
On to `NC(=NCCCOc1ccc(F)cc1)Nc1ccc(Cl)cc1`, for which the growth is 65.1% (inactive).
On to `CCCOC(=O)N[C@H]1CCc2c(Cl)c(OC)c(OC)c(OC)c2-c2ccc(SC)c(=O)cc21`, for which the growth is 20.5% (inactive).
On to `N#Cc1c(NC(=O)NCc2ccccc2)sc2c1CCCC2`, for which the growth is 35.3% (inactive).
As for `NCCCCCCNc1cc(-c2cccc(OC(F)(F)F)c2)nc2ccc(N3CCCC3)cc12`, the growth is -20.1% (active).
As for `C[C@H]1[C@H](C)CC[C@]2(C(=O)NCC#CCN3CCN(C)CC3)CC[C@]3(C)C(=CC[C@@H]4[C@@]5(C)Cc6c([nH]c7ccccc67)C(C)(C)[C@@H]5CC[C@]43C)[C@H]12`, the growth was 81.2% (inactive).
Consider `N#Cc1c(NCc2ccccc2I)sc2c1CCCCC2`, for which the growth was 96.9% (inactive).
`CN1C(=O)NC(c2ccc3c(c2)OCO3)C=C1c1ccccc1` (stereo not drawn): the growth was 89% (inactive).
As to `COc1cc(/C=C\C(=O)O)ccc1OCc1ccccc1`, the growth was 95% (inactive).
Regarding `CCN(CC)c1ccc(/C=N/NC(=O)CSc2nc3ccccc3c(=O)n2Cc2ccc(S(N)(=O)=O)cc2)c(O)c1`, the growth is 32.5% (inactive).
Regarding `Cc1ccc(S(=O)(=O)NNC(=O)/C(=C\c2ccc(Cl)cc2)c2nc3ccccc3s2)cc1`, the growth is 92.5% (inactive).
Regarding `CCOC(=O)[C@@H]1CCCN(S(=O)(=O)c2ccc(S(=O)(=O)N(CC)CC)c(F)c2)C1`, the growth is 85.4% (inactive).
Consider `Cc1ccc(CNc2c3ccccc3nc3cc(NC(=O)CCN4CCCC4)ccc23)cc1`, for which the growth was 2.87% (active).
Turning to `COc1ccc(CC(C)=C(c2ccc(OCCN3CCCCCC3)cc2)c2ccc(OCCN3CCCCCC3)cc2)cc1`, the growth is -92.4% (active).
Consider `CCCCNC(=O)Oc1ccc(/C(=C(\C)c2ccccc2)c2ccc(OCCN3CCCCC3)cc2)cc1`, for which the growth was 70.7% (inactive).
As for `Cn1c2ccccc2c2c3c(c4c5ccccc5n(C)c4c21)C(=O)OC3`, the growth is 92.3% (inactive).
For `CNC(=O)c1cc(Cn2nc(C)c(NC(=O)Nc3ccc(Cl)c(C(F)(F)F)c3)c2C)ccn1`, the growth is 98.6% (inactive).
Consider `O=C(Nc1ccc(NC(=O)c2cc(=O)[nH]c3ccccc23)cc1)Nc1cccc(Cl)c1`, for which the growth is 88.8% (inactive).
`COc1ccc(C(=O)CSc2nc(-c3cc(OC)ccc3OC)cc(-c3ccc(Cl)cc3)c2C#N)cc1`: the growth is 42.6% (inactive).
Regarding `Cc1cc(C)c(S(=O)(=O)Oc2ccccc2[N+](=O)[O-])c(C)c1`, the growth is 35.6% (inactive).
Turning to `O=C(CCN1CCCC1)Nc1ccc2c(NCc3ccccc3)c3ccccc3nc2c1`, the growth was -5.99% (active).
Consider `CCN(CC)c1ccc(/C=N/NC(=O)CSc2nc3ccccc3c(=O)n2CCc2ccc(S(N)(=O)=O)cc2)c(O)c1`, for which the growth is 28.2% (inactive).
As for `O=C(CSc1nc2sc3c(c2c(=O)n1-c1ccc(Cl)cc1)CCCC3)Nc1nc(-c2cccc(Br)c2)cs1`, the growth was 79.5% (inactive).
Under `COc1ccc(C(C)=O)c(OC)c1` stands 106% (inactive); under `COc1cccc(-c2nc3occn3c2-c2ccnc(NCCCNS(=O)(=O)c3ccc(C(F)(F)F)cc3)n2)c1`, 85.4% (inactive).
As to `C=C1C(=O)O[C@H]2[C@H]1CC/C(C(=O)NCCCCCNC(=O)/C1=C/CC[C@@]3(C)O[C@H]3[C@H]3OC(=O)C(=C)[C@@H]3CC1)=C\CC[C@@]1(C)O[C@@H]21`, the growth was 109% (inactive).
`C=C1C(=O)O[C@H]2[C@H]1CC/C(COC(=O)NCc1c[nH]c3ccc(F)cc13)=C\CC[C@@]1(C)O[C@@H]21`: the growth was -64.4% (active).
Take `Cc1cc2nc3c4cccc(O)c4n(CCN(C)C)c3nc2cc1C`: the growth was 29.6% (inactive).
Take `O=C(Cc1ccccc1)NNc1nc(Cl)nc(N2CCN(C(c3ccccc3)c3ccccc3)CC2)n1`: the growth is 97.1% (inactive).

For the origin of these results see PubChem BioAssay (NCI).
